The panel holds about 79,000 compounds, 15% with a hit somewhere; the sample as a whole holds those more often. Values without a mark were called inactive. Active and inactive are the calls of the source. Cut-off read from the data, not from the text of the source: active = growth inhibition above about 70%; inactive = the rest.

A short description of the first assay: NCI Yeast Anticancer Drug Screen. Data for the bub3 strain (AID 167). The following applies: S. cerevisiae bub3 mutant strain, at 50.0 µM, active compounds read high. The procedure, abridged: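 Growth of a checkpoint-deficient yeast mutant is measured after compound exposure. Values represent inhibition relative to vehicle.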
On to `COC(=O)C1C(=O)C2CCC1C(=O)C2C(=O)OC` (stereo not given), for which the growth inhibition is 9.75%.
Same read-out and setting: for `O=C1CCCCCCCCCCOCCCCO1` the value was 27.7%; for `CC(C)c1ccc(/C=C/C(=O)c2ccc([N+](=O)[O-])cc2)cc1`, 20.9%.
On the same count and under the same terms, with `O=c1ccc2cc3ccoc3c(OCCOCCOCCOCCOc3c4occc4cc4ccc(=O)oc34)c2o1` the figure was 3.5%; with `O=C1CSC(c2ccc(Br)cc2)N1c1nncs1` (stereo not given), 6.6%; with `CCC(C)(C)N`, 9.15%.
On the same count and under the same terms, with `c1scc2c1COCCOCCOCCOCCOCCOCCOC2` the figure was 6.3%; with `Brc1c(CCc2ccc3ccccc3c2Br)ccc2ccccc12`, -2.8%.
On to `C/C=C(\Cl)C(OC(C)=O)OC(C)=O`, for which the growth inhibition is 18.4%.
As for `CN(C)CCC(=O)N1CCc2c([nH]c3ccccc23)C1c1cccnc1` (stereo not given), the growth inhibition was 5.65%.
The same measure, in the same setting: with `O=C(O)C1CCCCC1C(=O)Nc1ccc(Cl)c(Cl)c1` (stereo not given) the figure was 13.6%; with `CC1(COc2ccccc2)NC(=O)c2ccccc2O1` (stereo not given), 0.85%.
On the same count and under the same terms, with `COC(=O)c1ccc(NCC2=CC(=O)c3ccccc3C2=O)cc1` the figure was 54%; with `CCOC(=O)c1c(C)nc(C)nc1N`, -22.1%.
The same measure, in the same setting: for `C/C(=C\CNc1ncnc2c1ncn2C1CCCCO1)COP(=O)(O)O` (stereo not given) the value was -4.8%.
`O=C(CCN1C(=O)CC1c1ccco1)N1CCOCC1` (stereo not given): the growth inhibition was -18.2%.
On the same count and under the same terms, for `COc1cc(C(C)O)c[n+](CCc2c[nH]c3ccccc23)c1` (stereo not given) the value was -28%.
Still for that read-out and setting: with `O=C(c1ccc(F)cc1)c1ccc2ccccc2c1C(=O)O` the figure was 38.2%.
Same read-out and setting: for `O=C(Nc1cccc(Cl)c1)Nc1ccc(Sc2ccc(Cl)cc2)o1` the value was 47.6%.
Consider `c1ccc(C(C2=Nc3cccc4cccc(c34)N2)c2ccccc2)cc1`, for which the growth inhibition is -9.75%.
On the same count and under the same terms, for `O=C1C2=C(c3ccccc31)C(c1ccccc1Cl)N1C(=O)CCSC1=N2` (stereo not given) the value was 4.65%; for `Cc1ccc(NC2=N/C(=C/c3ccco3)C(Cl)=N2)cc1`, 3.8%; for `c1ccc(C2Nc3ccccc3NC2c2ccccc2)cc1` (stereo not given), 60.6%.
Take `O=C1CC2(CCc3ccccc32)C(=O)N1CN1CCN(c2ccccn2)CC1` (stereo not given): the growth inhibition was -1.9%.
Still for that read-out and setting: for `CC1(C)COC(c2ccccc2Cl)OC1` the value was 0.7%; for `COc1ccc(C2=NOC3COC4C=CC=CC4OCC23)cc1` (stereo not given), -19.4%.
Still for that read-out and setting: for `Cc1ccc(NC(=O)CC2SC(=Nc3cccc(Cl)c3C)NC2=O)cc1` (stereo not given) the value was 26.1%.
On the same count and under the same terms, with `CC1(C)CC2=C(Sc3ccccc3N2)C(=O)C1C(=O)C(=O)Nc1cccc([N+](=O)[O-])c1` (stereo not given) the figure was 2%; with `Cc1csc(=NCc2cccnc2)n1C`, 19.8%.
Take `O=C1Nc2ccccc2C1O` (stereo not given): the growth inhibition was 11.1%.
The same measure, in the same setting: with `Cc1c(-c2ccc3c(c2)COC3)sc(N)c1C#N` the figure was 47.8%; with `CCc1cc2c(c3c1CCCC3)CC1(Cc3ccc(C(=O)OC)cc3C1)C2` (stereo not given), 3.15%.
Same read-out and setting: with `O=C1NCC/C1=C\c1ccccc1` the figure was -6.65%; with `CCCNC(=S)/N=C\c1c(O)c2ccccc2oc1=O`, -0.2%.
On the same count and under the same terms, for `O=c1[nH]c2c([N+](=O)[O-])cc(Cl)cc2nc1/C=C(\O)c1cccnc1` the value was 4.25%; for `CC12CC3(Nc4ccccc4C3(C)O)OC1(C)c1ccccc1N2` (stereo not given), -6.1%.
On to `COC(=O)C(Br)(C(=O)OC)C(c1ccccc1)c1ccccc1`, for which the growth inhibition was 41.8%.
As to `c1ccc(-c2ccc(-c3cc4ccccc4c4ccccc34)cc2)cc1`, the growth inhibition is -10.3%.
Still for that read-out and setting: with `Nc1nc(C2CCCCC2)cs1` the figure was 14.9%; with `CCCCCCC1NC(CCCCCC)N2C(CCCCCC)N12` (stereo not given), 21.6%.

A short description of the next assay: NCI Yeast Anticancer Drug Screen. Data for the mlh1 rad18 strain (AID 175). As to conditions: S. cerevisiae mlh1 rad18 strain growth inhibition; at 50.0 µM; active compounds read high. The procedure, abridged: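 In this whole-cell yeast screen, a strain with altered DNA damage repair is challenged with compound, and its growth is measured against matched vehicle-treated controls.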
Regarding `COC(=O)C1C(=O)C2CCC1C(=O)C2C(=O)OC` (stereo not given), the growth inhibition was 22.7%.
Still for that read-out and setting: for `O=C1CCCCCCCCCCOCCCCO1` the value was -13.4%.
With `CC(C)c1ccc(/C=C/C(=O)c2ccc([N+](=O)[O-])cc2)cc1`, the growth inhibition is 3.15%.
The same measure, in the same setting: for `O=c1ccc2cc3ccoc3c(OCCOCCOCCOCCOc3c4occc4cc4ccc(=O)oc34)c2o1` the value was 26.8%; for `O=C1CSC(c2ccc(Br)cc2)N1c1nncs1` (stereo not given), 23.3%.
Consider `CCC(C)(C)N`, for which the growth inhibition was -20.2%.
The same measure, in the same setting: with `c1scc2c1COCCOCCOCCOCCOCCOCCOC2` the figure was -6.9%; with `Brc1c(CCc2ccc3ccccc3c2Br)ccc2ccccc12`, 19.6%; with `C/C=C(\Cl)C(OC(C)=O)OC(C)=O`, 2.55%.
Consider `CN(C)CCC(=O)N1CCc2c([nH]c3ccccc23)C1c1cccnc1` (stereo not given), for which the growth inhibition is -40.5%.
In the case of `O=C(O)C1CCCCC1C(=O)Nc1ccc(Cl)c(Cl)c1` (stereo not given), the growth inhibition is -48.1%.
On the same count and under the same terms, with `CC1(COc2ccccc2)NC(=O)c2ccccc2O1` (stereo not given) the figure was -6.25%; with `COC(=O)c1ccc(NCC2=CC(=O)c3ccccc3C2=O)cc1`, 88% (active).
Same read-out and setting: with `CCOC(=O)c1c(C)nc(C)nc1N` the figure was 2%; with `C/C(=C\CNc1ncnc2c1ncn2C1CCCCO1)COP(=O)(O)O` (stereo not given), 27.9%.
The same measure, in the same setting: with `O=C(CCN1C(=O)CC1c1ccco1)N1CCOCC1` (stereo not given) the figure was 13.3%; with `COc1cc(C(C)O)c[n+](CCc2c[nH]c3ccccc23)c1` (stereo not given), -36.5%.
On to `O=C(c1ccc(F)cc1)c1ccc2ccccc2c1C(=O)O`, for which the growth inhibition is -11.3%.
Same read-out and setting: for `O=C(Nc1cccc(Cl)c1)Nc1ccc(Sc2ccc(Cl)cc2)o1` the value was 69.8%.
Still for that read-out and setting: for `c1ccc(C(C2=Nc3cccc4cccc(c34)N2)c2ccccc2)cc1` the value was -22.8%; for `O=C1C2=C(c3ccccc31)C(c1ccccc1Cl)N1C(=O)CCSC1=N2` (stereo not given), -3.45%; for `Cc1ccc(NC2=N/C(=C/c3ccco3)C(Cl)=N2)cc1`, -31.9%.
Still for that read-out and setting: for `c1ccc(C2Nc3ccccc3NC2c2ccccc2)cc1` (stereo not given) the value was 56.8%; for `O=C1CC2(CCc3ccccc32)C(=O)N1CN1CCN(c2ccccn2)CC1` (stereo not given), 18.1%; for `CC1(C)COC(c2ccccc2Cl)OC1`, 18.6%.
Turning to `COc1ccc(C2=NOC3COC4C=CC=CC4OCC23)cc1` (stereo not given), the growth inhibition is -18.6%.
Same read-out and setting: for `Cc1ccc(NC(=O)CC2SC(=Nc3cccc(Cl)c3C)NC2=O)cc1` (stereo not given) the value was 11%.
The same measure, in the same setting: for `CC1(C)CC2=C(Sc3ccccc3N2)C(=O)C1C(=O)C(=O)Nc1cccc([N+](=O)[O-])c1` (stereo not given) the value was 1.1%; for `Cc1csc(=NCc2cccnc2)n1C`, 15.8%.
Same read-out and setting: with `O=C1Nc2ccccc2C1O` (stereo not given) the figure was -4.2%.
For `Cc1c(-c2ccc3c(c2)COC3)sc(N)c1C#N`, the growth inhibition is -5.4%.
For `CCc1cc2c(c3c1CCCC3)CC1(Cc3ccc(C(=O)OC)cc3C1)C2` (stereo not given), the growth inhibition is -12.4%.
The same measure, in the same setting: with `O=C1NCC/C1=C\c1ccccc1` the figure was -15.4%; with `CCCNC(=S)/N=C\c1c(O)c2ccccc2oc1=O`, -5.4%.
The same measure, in the same setting: for `O=c1[nH]c2c([N+](=O)[O-])cc(Cl)cc2nc1/C=C(\O)c1cccnc1` the value was 45.1%.
Same read-out and setting: for `CC12CC3(Nc4ccccc4C3(C)O)OC1(C)c1ccccc1N2` (stereo not given) the value was 17.5%.
Consider `COC(=O)C(Br)(C(=O)OC)C(c1ccccc1)c1ccccc1`, for which the growth inhibition is 37.3%.
Still for that read-out and setting: for `c1ccc(-c2ccc(-c3cc4ccccc4c4ccccc34)cc2)cc1` the value was -9.2%.
Same read-out and setting: with `Nc1nc(C2CCCCC2)cs1` the figure was 20.4%; with `CCCCCCC1NC(CCCCCC)N2C(CCCCCC)N12` (stereo not given), -2.7%.

(Values after PubChem BioAssay (NCI).)
